Reference: PubChem BioAssay (Tox21)
Inconclusive results are not listed. Some compounds were tested as several samples or in several runs, with calls that do not always agree. The source made the active and inactive calls. Unless noted, the call rests on the fitted dose curve; in most records, active means well fitted curve in the direction sought with a large enough effect in the repeat runs; inconclusive means weak or mixed curves; inactive means no such curve, though single readings can be large; an effect the other way counts as inactive or inconclusive.

Tests used:
[1] = qHTS assay to identify small molecule agonists of the vitamin D receptor (VDR) signaling pathway - cell viability counter screen (AID 743224); further: nearly all actives have a fitted effect of over 50% in size; further: potency means the concentration at half of the fitted maximal effect
Outline: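 CellTiter-Glo viability readout on VDR-bla cells, measured after 16 h of compound treatment at 37C in the same wells.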

[2] = qHTS assay to identify small molecule antagonists of the vitamin D receptor (VDR) signaling pathway - cell viability counter screen (AID 743225); further: nearly all actives have a fitted effect of over 50% in size
Outline: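 VDR-bla HEK 293T cells, 4 h pre-incubation at 37C, then compound plus 1-alpha,25-dihydroxyvitamin D3 (3 nM final) for 16 h. After the beta-lactamase FRET read, CellTiter-Glo was added to the same wells; luminescence after 30 min at room temperature.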

[3] = qHTS assay to identify small molecule agonists of the NFkB signaling pathway (AID 1159509; active means well fitted curve in the direction sought with a large enough effect in the signal ratio in the repeat runs, not every such curve was filed as active; the % refers to the signal ratio; further: series mostly up to about 61 µM)
Outline: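 Agonist activity was read as beta-lactamase-driven FRET change (460 and 530 nm emission, 405 nm excitation) following 1.5 hr substrate loading at room temperature. Beforehand, ME-180 NFkB-bla reporter cells were treated with compounds for 5 hr at 37 C.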

[4] = qHTS assay to identify small molecule agonists of the NFkB signaling pathway - cell viability counter screen (AID 1159515; calls by dose curve; further: series mostly up to about 61 µM; nearly all actives have a fitted effect of over 55% in size)
Outline: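 Tox21 library compounds were tested for cytotoxicity against NFkB-bla ME-180 cells during a 5 hr exposure at 37 C. CellTiter-Glo luminescence served as the viability read-out.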

[5] = qHTS assay to identify small molecule agonists of the endoplasmic reticulum stress response signaling pathway - cell viability counter screen (AID 1159517; calls by dose curve; further: series mostly up to about 61 µM; nearly all actives have a fitted effect of over 50% in size)
Outline: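 ESRE-bla HeLa cells (1,500/well) were plated overnight at 37 C and exposed to compounds for 5 hr. After the 2 hr beta-lactamase substrate read, CellTiter-Glo went into the same wells, and luminescence was read after 30 min at room temperature.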

[6] = qHTS assay to identify small molecule antagonists of the retinoid-related orphan receptor gamma (ROR-gamma) signaling pathway - cell viability counter screen (AID 1159520); further: nearly all actives have a fitted effect of over 50% in size
Outline: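 Cytotoxicity was read from cellular ATP (CellTiter-Glo luminescence) after 16 hr at 37 C with 1 uM doxycycline induction. The inducer was added 2 hr after compound transfer to Tet-on ROR gamma CHO cells.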

[7] = target: Nuclear receptor ROR-gamma (Homo sapiens) (UniProt P51449); test: qHTS assay to identify small molecule antagonists of the retinoid-related orphan receptor gamma (ROR-gamma) signaling pathway (AID 1159521)
Outline: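 Tet-on RORγ CHO cells carrying a ROR response element–luciferase reporter were pretreated with compounds for 2 h, then induced with 1 uM (final) doxycycline hyclate for 16 h at 37 C. Antagonism was read as decreased ONE-Glo luminescence.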

[8] = qHTS assay to identify small molecule agonists of the AP-1 signaling pathway - cell viability counter screen (AID 1159525; calls by dose curve; further: nearly all actives have a fitted effect of over 55% in size; further: potency means the concentration at half of the fitted maximal effect)
Outline: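 Intracellular ATP by Cell Titer Glo luminescence (30 min, RT) in the same ME-180 AP-1-bla wells after the 5 h compound exposure at 37 °C. Normalised to tetra n-octyl ammonium bromide and DMSO controls.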

[9] = qHTS assay to identify small molecule agonists of the AP-1 signaling pathway (AID 1159526; calls by dose curve)
[10] = target: Retinoic acid receptor RXR-alpha (Homo sapiens) (UniProt P19793); test: qHTS assay to identify small molecule agonists of the RXR signaling pathway (AID 1159527; calls by dose curve; further: nearly all actives have a fitted effect of over 35% in size)
Retinoic acid receptor RXR-alpha (Homo sapiens), sequence (P19793 whole entry, looked up): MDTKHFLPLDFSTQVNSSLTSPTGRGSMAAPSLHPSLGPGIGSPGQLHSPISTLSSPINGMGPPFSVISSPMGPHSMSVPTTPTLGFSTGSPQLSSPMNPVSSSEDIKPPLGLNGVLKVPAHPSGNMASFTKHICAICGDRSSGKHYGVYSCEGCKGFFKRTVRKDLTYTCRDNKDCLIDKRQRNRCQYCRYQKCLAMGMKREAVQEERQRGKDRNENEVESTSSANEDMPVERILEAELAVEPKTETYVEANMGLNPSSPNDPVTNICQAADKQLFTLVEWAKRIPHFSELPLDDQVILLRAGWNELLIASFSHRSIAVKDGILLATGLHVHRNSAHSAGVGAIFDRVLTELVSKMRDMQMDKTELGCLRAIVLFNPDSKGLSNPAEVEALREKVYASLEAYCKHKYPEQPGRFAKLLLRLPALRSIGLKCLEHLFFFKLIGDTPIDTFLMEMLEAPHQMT
Outline: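 GeneBLAzer RXR-alpha-UAS-bla HEK 293T cells in medium with 2% charcoal-stripped FBS, pre-incubated 5 hr at 37 C, then exposed to compounds 16 hr. Beta-lactamase reporter read by FRET substrate, 2 hr room temperature, 460/530 nm emission.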

[11] = qHTS assay to identify small molecule agonists of the RXR signaling pathway - cell viability counter screen (AID 1159529); further: nearly all actives have a fitted effect of over 50% in size; further: potency means the concentration at half of the fitted maximal effect
Outline: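 RXR-alpha-UAS-bla HEK 293T cells in medium with 2% charcoal-stripped FBS were preincubated 5 hr, then exposed to compounds for 16 hr at 37 C. Viability was read as CellTiter-Glo luminescence after 30 min at room temperature.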

[12] = qHTS assay to identify small molecule antagonists of the retinoid acid receptor (RAR) signaling pathway - cell viability counter screen (AID 1159551); further: nearly all actives have a fitted effect of over 35% in size
Outline: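 In this counter screen, the RARE-luciferase line C3RL4 was exposed for 6 h at 37 C and 5% CO2 to compounds with retinol at 1 uM final. Cellular ATP, read by luminescence, served as the viability measure.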

[13] = qHTS assay to identify small molecule antagonists of the retinoic acid receptor (RAR) signaling pathway (AID 1159552; further: nearly all actives have a fitted effect of over 50% in size)
Outline: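 RARE-luc C3RL4 cells; cpds + 1 uM (final) retinol, 6 hr, 37 C/5% CO2; luciferase reagent, 30 min RT, luminescence readout. Inhibitors of retinol-driven signal scored.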

[14] = qHTS assay to identify small molecule agonists of the retinoic acid receptor (RAR) signaling pathway (AID 1159553); further: potency means the concentration at half of the fitted maximal effect
Outline: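 In this cell-based screen, 1,000 C3RL4 cells per well were cultured overnight, dosed with test chemicals in DMSO for 6 hr, and assessed for RARE luciferase luminescence.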

[15] = qHTS assay to identify small molecule agonists of the endoplasmic reticulum stress response signaling pathway (AID 1159516; active means well fitted activation curve with a large enough effect in the signal ratio in the repeat runs, not every such curve was filed as active; the % refers to the signal ratio)
Outline: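 Fluorescence at 460 and 530 nm (405 nm excitation) reports beta-lactamase from an ER stress response element in HeLa cells treated 5 hr at 37 C.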

[16] = qHTS assay to identify small molecule antagonists of the estrogen related receptor (ERR) signaling pathway - cell viability counter screen (AID 1224818); further: series mostly up to about 46 µM
Outline: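 Viability of ERR cells, CellTiter-Fluor fluorescence; 17.5 h compound exposure at 37 C, DMSO vehicle; 30 min reagent incubation at 37 C/5% CO2.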

[17] = qHTS assay to identify small molecule antagonists of the estrogen related receptor signaling pathway with the pleiotropic PPARgamma coactivator (PGC) cell viability counter screen (AID 1224822; further: series mostly up to about 46 µM)
Outline: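 17.5 h compound treatment of PGC/ERR cells at 37 C; readout CellTiter-Fluor fluorescence; run alongside the PGC/ERR antagonist screen to flag cytotoxic compounds.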

[18] = qHTS assay to identify small molecule antagonists of the estrogen related receptor (ERR) signaling pathway (AID 1224819)
Outline: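 Seed ERR cells 2,000/well; rest 6 h at 37 C/5% CO2; pin compounds in DMSO; incubate 18 h at 37 C; add One-Glo; wait 30 min at room temperature; measure luminescence.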

[19] = qHTS assay to identify small molecule agonists of the estrogen related receptor (ERR) signaling pathway (AID 1224820)
Outline: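 After 6 h plating (2,000 cells/well) and 18 h compound treatment at 37 C, ERR cells were lysed with One-Glo and luminescence read after 30 min at room temperature.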

[20] = system: estrogen-related receptor alpha (ERRalpha) with PGC-1alpha coactivator, human; test: qHTS assay to identify small molecule antagonists of the estrogen related receptor signaling pathway with the pleiotropic PPARgamma coactivator (PGC) (AID 1224821; calls by dose curve)
Outline: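 Luminescence from One-Glo luciferase reagent (30 min, room temperature) measured after 18 h compound treatment at 37 °C. Cells carry the PGC/ERR reporter and were seeded 6 h prior to dosing.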

Measured: Potency

C[N+](C)(C)CC(O)CC(=O)[O-] (configuration not stated)
not listed: [15] | [16] | [17] | [18] | [19] | [20]
inactive: all other assays above

CC(=O)CC(C)(C)C1CCCCC1
not listed: [6] | [15] | [16] | [17] | [18] | [19] | [20]
inactive: all other assays above

CO[C@]12C[C@@H](COC(=O)c3cncc(Br)c3)CN(C)[C@@H]1Cc1cn(C)c3cccc2c13
not listed: [5] | [15] | [16] | [17] | [18] | [19] | [20]
inactive: all other assays above

O=C(O)CCCl
not listed: [6] | [15] | [16] | [17] | [18] | [19] | [20]
inactive: all other assays above

Cn1cc(S(C)=O)c(=O)c2ccc(F)cc21 (configuration not stated)
not listed: [5] | [15] | [16] | [17] | [18] | [19] | [20]
inactive: all other assays above

CC/C=C\CC/C=C/CO
not listed: [3] | [15] | [16] | [17] | [18] | [19] | [20]
inactive: all other assays above

CCS(=O)(=O)c1ccc(OC)c(C(=O)OC)c1
not listed: [1] | [15] | [16] | [17] | [18] | [19] | [20]
inactive: all other assays above

CC(=O)OCC(=O)[C@@]1(O)CC[C@H]2[C@@H]3CCC4=CC(=O)CC[C@]4(C)[C@H]3C(=O)C[C@@]21C
not listed: [1] | [3] | [18] | [19] | [20]
inactive: all other assays above

O=C1OC(=O)C2CCCCC12 (configuration not stated)
not listed: [1] | [5] | [15] | [16] | [17] | [18] | [19] | [20]
inactive: all other assays above

CCOC(=O)CC(C)=O
inactive: [1] | [2] | [4] | [5] | [8] | [9] | [10] | [11] | [12] | [13] | [14]

CN1CC(=O)NC1=N
not listed: [15] | [16] | [17] | [18] | [19] | [20]
inactive: all other assays above

CS(=O)(=O)O
not listed: [5] | [15] | [16] | [17] | [18] | [19] | [20]
inactive: all other assays above

CCCCOCCOCCOCCCC
not listed: [5] | [15] | [16] | [17] | [18] | [19] | [20]
inactive: all other assays above

O=c1n(CCO)c(=O)n(CCO)c(=O)n1CCO
not listed: [15] | [16] | [17] | [18] | [19] | [20]
inactive: all other assays above

Cc1cnc(NS(=O)(=O)c2ccc(N)cc2)nc1
not listed: [15] | [16] | [17] | [18] | [19] | [20]
inactive: all other assays above

COC(=O)C1=C(C)NC(C)=C(C(=O)OC)C1c1ccccc1[N+](=O)[O-]
49 µM (active) and inactive: [8]
24.4 µM (active) and inactive: [14]
27.6 µM (active) and inactive: [11]
39 µM (active) and inactive: [1]
not listed: [7] | [15]
inactive: all other assays above

NC(=O)c1ccc(N)cc1
not listed: [15] | [16] | [17] | [18] | [19] | [20]
inactive: all other assays above

COC(=O)[C@@H](N)Cc1ccc(O)c(O)c1
not listed: [1] | [6] | [15]
inactive: all other assays above

N[C@H]1CN(c2c(F)cc3c(=O)c(C(=O)O)cn(C4C[C@H]4F)c3c2Cl)CC12CC2 (some centres not stated)
not listed: [5] | [6] | [15] | [16] | [17] | [18] | [19] | [20]
inactive: all other assays above

Cc1cccc(C)c1NC(=O)C(C)N (configuration not stated)
not listed: [6] | [15]
inactive: all other assays above
